Among the test systems are NCI-H23 lung; NCI-H226 lung; NCI-H322M lung; HOP-62 NSCLC; NCI-H460 lung; HOP-92 NSCLC; NCI-H522 lung; A549/ATCC NSCLC; 786-0 renal; COLO 205 colon; DU-145 prostate; K-562 leukemia; MALME-3M melanoma; MDA-MB-231 breast; RXF 393 renal; SF-268 CNS; SF-295 CNS; SF-539 CNS; UACC-257 melanoma; M14 melanoma.
What all share (test): NCI-60 one-dose screen, 48 h (100 = growth as untreated, 0 = no growth, -100 = all killed)
What all share (details): 10 µM unless noted

The structures appear in SMILES notation. Compounds without any hit were thinned out: in the full panel of roughly 83,000, 20% have a hit.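 The endpoint reported here, percent growth, reads 100 for growth as untreated, 0 for no net growth and -100 for all cells dead.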 Unmarked numbers belong to inactive results. Calls of active or inactive are those of the source. The calls were made as follows: active = growth percent below 10; inactive = the rest.

In the case of `COc1ccc(C(=O)/C=C/Nc2cc(-c3ccccc3)nn2-c2ccccc2)cc1`, the growth in the test on NCI-H23 lung was 90%; in the test with NCI-H226 lung, 79.8%; with NCI-H322M lung, 93.2%; with HOP-62 NSCLC it was 102%; in the test on NCI-H460 lung it was 98%; in the test with HOP-92 NSCLC, 80.8%. Also, the growth in the test with NCI-H522 lung was 82.7%; in the test with A549/ATCC NSCLC, 91.4%; with 786-0 renal, 89%; with COLO 205 colon, 110%; in the test with DU-145 prostate it was 99.7%; in the test on K-562 leukemia, 80.8%. Further, the growth was 100% in the test on MALME-3M melanoma; 93.4% in the test on MDA-MB-231 breast; 85.5% with RXF 393 renal; 90.2% in the test on SF-268 CNS; 95.2% with SF-295 CNS; 95.2% in the test with SF-539 CNS. The growth in the test on UACC-257 melanoma is 90.8%; in the test with M14 melanoma, 93%.
Consider `Cc1nn(C)c2ncnc(Nc3ccccc3Br)c12`, for which the growth with NCI-H23 lung was 101%; with NCI-H226 lung it was 96.3%; in the test on NCI-H322M lung, 106%; in the test with HOP-62 NSCLC, 101%; in the test with NCI-H460 lung, 106%; with HOP-92 NSCLC, 104%. The growth in the test on NCI-H522 lung was 98.7%; in the test with A549/ATCC NSCLC it was 99.3%; in the test with 786-0 renal it was 97.8%; in the test with COLO 205 colon it was 119%; in the test with DU-145 prostate it was 103%; in the test on K-562 leukemia, 97.1%. Also, the growth in the test on MALME-3M melanoma was 111%; in the test with MDA-MB-231 breast, 85.2%; in the test with RXF 393 renal, 104%; in the test on SF-268 CNS, 99.2%; in the test on SF-295 CNS it was 95.8%; with SF-539 CNS, 99.9%. The values for the growth in the test with UACC-257 melanoma and in the test on M14 melanoma were 105% and 101%, respectively.
On to `CC(=O)O[C@H]1CC[C@@]2(C)C(=CC[C@@H]3[C@@H]2CC[C@]2(C)C(Cl)=C(c4nc5ccc(Cl)cn5c4NC(C)(C)C)C[C@@H]32)C1`, for which the growth in the test on NCI-H23 lung is 88.1%; in the test on NCI-H226 lung, 92.3%; in the test on NCI-H322M lung, 96.1%; with HOP-62 NSCLC, 90.8%; in the test with NCI-H460 lung, 99.9%; in the test on HOP-92 NSCLC, 15.6%. Besides, the growth in the test on NCI-H522 lung was 86.8%; in the test on A549/ATCC NSCLC it was 89.5%; with 786-0 renal it was 85%; in the test on COLO 205 colon, 103%; with DU-145 prostate, 95.8%; in the test with K-562 leukemia it was 85.4%. For the same molecule, the growth in the test on MALME-3M melanoma was 66.7%; in the test on MDA-MB-231 breast it was 87.5%; in the test on RXF 393 renal, 90.1%; with SF-268 CNS, 101%; in the test on SF-295 CNS, 93.2%; in the test with SF-539 CNS, 97.6%. In addition, the growth in the test on UACC-257 melanoma was 98.9%; with M14 melanoma, 93.1%.
As for `Cc1cccc(C)c1NC(=O)Nc1ccccc1`, the growth in the test with NCI-H23 lung is 88.4%; with NCI-H226 lung, 107%; in the test with NCI-H322M lung, 80.3%; with HOP-62 NSCLC, 95.8%; in the test with NCI-H460 lung, 44%; in the test on HOP-92 NSCLC it was 128%. The growth is 49.4% with NCI-H522 lung; 86.8% with A549/ATCC NSCLC; 110% in the test with 786-0 renal; 102% in the test on COLO 205 colon; 9.29% (active) with DU-145 prostate; 102% in the test with K-562 leukemia. Besides, the growth is 98.4% in the test on MALME-3M melanoma; 96.9% in the test with MDA-MB-231 breast; 87.3% in the test on RXF 393 renal; 96.1% in the test with SF-268 CNS; 66.7% in the test on SF-295 CNS; 108% in the test with SF-539 CNS. Further, the figures for the growth in the test with UACC-257 melanoma and with M14 melanoma were 98.2% and 109%, respectively.
For `O=C(Cn1cc(CSc2nc3ccccc3o2)nn1)Nc1ccc([N+](=O)[O-])cc1`, the growth was 97.8% in the test on NCI-H23 lung; 99.4% in the test on NCI-H226 lung; 102% in the test with NCI-H322M lung; 83.7% in the test with HOP-62 NSCLC; 98.5% in the test with NCI-H460 lung; 95.2% in the test with HOP-92 NSCLC. Moreover, the growth is 78.5% with NCI-H522 lung; 101% in the test with A549/ATCC NSCLC; 99.1% in the test with 786-0 renal; 110% in the test on COLO 205 colon; 108% in the test with DU-145 prostate; 92.6% in the test on K-562 leukemia. In addition, the growth in the test on MALME-3M melanoma was 104%; in the test on MDA-MB-231 breast, 91.5%; in the test on RXF 393 renal, 108%; with SF-268 CNS, 91.8%; in the test with SF-295 CNS, 102%; in the test on SF-539 CNS, 101%. The figures for the growth with UACC-257 melanoma and with M14 melanoma were 110% and 96.2%, respectively.
`CCN=c1sc2c(n1NC(=O)c1cc3ccc1CCc1ccc(cc1)CC3)C(=O)c1ccccc1C2=O`: the growth was -32.1% (active) with NCI-H23 lung; 73% with NCI-H226 lung; 80.5% with NCI-H322M lung; -58.6% (active) in the test on HOP-62 NSCLC; 9.62% (active) in the test with NCI-H460 lung; -9.79% (active) with HOP-92 NSCLC. Further, the growth is -34.8% (active) with NCI-H522 lung; -38.8% (active) in the test with A549/ATCC NSCLC; -90.4% (active) in the test with 786-0 renal; 42.6% in the test on COLO 205 colon; -91.4% (active) in the test on DU-145 prostate; -28.5% (active) in the test with K-562 leukemia. The growth with MALME-3M melanoma is -87.4% (active); in the test with MDA-MB-231 breast, -7.49% (active); with RXF 393 renal, -87.2% (active); with SF-268 CNS, -10.6% (active); in the test with SF-295 CNS, 31%; in the test with SF-539 CNS, -94.4% (active). In addition, the results for the growth in the test with UACC-257 melanoma and in the test on M14 melanoma were -90.5% (active) and -93.5% (active), respectively.
As for `c1ccc(-c2cn3nc(-c4c[nH]c5ccccc45)sc3n2)cc1`, the growth with NCI-H23 lung was 87.6%; in the test on NCI-H226 lung it was 77.3%; in the test on NCI-H322M lung, 71.4%; in the test with HOP-62 NSCLC it was 73.6%; in the test on NCI-H460 lung, 89.2%; in the test on HOP-92 NSCLC, 75.5%. Also, the growth was 61.2% with NCI-H522 lung; 82.6% with A549/ATCC NSCLC; 102% in the test on 786-0 renal; 87.1% in the test with COLO 205 colon; 98% with DU-145 prostate; 42.4% with K-562 leukemia. Besides, the growth in the test with MALME-3M melanoma is 62.6%; with MDA-MB-231 breast, 76.5%; in the test with RXF 393 renal, 97.4%; in the test with SF-268 CNS, 94.4%; with SF-295 CNS it was 83.7%; in the test with SF-539 CNS, 85.5%. The growth in the test on UACC-257 melanoma is 83.2%; in the test with M14 melanoma it was 71.1%.
Turning to `CC(=O)c1c(/C=C/c2ccc(C)cc2)c2ccccc2[nH]c1=O`, the growth is 86.5% with NCI-H23 lung; 63% in the test with NCI-H226 lung; 91.2% in the test on NCI-H322M lung; 89.4% with HOP-62 NSCLC; 91.3% with NCI-H460 lung; 73.1% in the test with HOP-92 NSCLC. Besides, the growth with NCI-H522 lung is 84.6%; with A549/ATCC NSCLC, 85.4%; in the test with 786-0 renal, 97.8%; with COLO 205 colon, 105%; in the test on DU-145 prostate it was 94.9%; with K-562 leukemia it was 90.6%. The growth was 121% in the test with MALME-3M melanoma; 91.7% in the test on MDA-MB-231 breast; 104% in the test with RXF 393 renal; 75.5% in the test on SF-268 CNS; 103% in the test with SF-295 CNS; 86.2% in the test with SF-539 CNS. The figures for the growth with UACC-257 melanoma and with M14 melanoma were 81.1% and 104%, respectively.

Source of the values: PubChem BioAssay (NCI).
